# Laboratory results reported in paper PMC7862700, “An all-to-all approach to the identification of sequence-specific readers for epigenetic DNA modifications on cytosine”.
# Assays:
# Assay in all cases: DAPPL (digital affinity profiling via proximity ligation, sequencing); 10 mM Tris-HCl pH 7.5, 50 mM NaCl, 1 mM DTT, 4% glycerol, room temperature, 30 min; GST-TFs on glutathione beads, 16-mer random dsDNA library, 0.1% formaldehyde crosslink after washing; high values mean tight binding
# Settings in all cases: protein: recombinant; tags: N-terminal GST; dsDNA, one strand shown
# ELK1 = target: T1, ELK1 (Homo sapiens, UniProt P19419 1-428)
# T1 sequence: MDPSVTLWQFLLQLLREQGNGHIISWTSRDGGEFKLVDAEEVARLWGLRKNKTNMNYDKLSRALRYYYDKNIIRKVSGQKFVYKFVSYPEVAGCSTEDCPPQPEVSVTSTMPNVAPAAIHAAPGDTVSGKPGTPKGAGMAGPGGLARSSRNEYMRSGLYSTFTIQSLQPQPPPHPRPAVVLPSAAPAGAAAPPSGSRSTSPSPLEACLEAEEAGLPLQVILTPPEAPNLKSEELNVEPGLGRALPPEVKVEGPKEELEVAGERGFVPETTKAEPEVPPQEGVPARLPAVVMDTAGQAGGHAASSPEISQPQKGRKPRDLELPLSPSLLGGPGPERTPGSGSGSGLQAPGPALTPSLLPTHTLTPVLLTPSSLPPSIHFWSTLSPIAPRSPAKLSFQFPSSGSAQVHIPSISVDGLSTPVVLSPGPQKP
# Summary of the method: (§1)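 A tag-only sample was pooled with DNA-barcoded human transcription factors that had been expressed in yeast as GST fusions and captured on glutathione beads. The pools were incubated for 30 min at room temperature with 200 nmole of a random double-stranded 16-mer DNA library in Tris/NaCl/DTT/glycerol buffer, then washed, crosslinked with 0.1% formaldehyde, proximity-ligated (BsaI/T4 ligase, 1 h, 37 °C), PCR-amplified and sequenced on an Illumina NextSeq500. Binding signal is each hexamer's read frequency for a factor divided by its frequency for the tag-only sample.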
# ELF4 = ELF4 (Homo sapiens, UniProt Q99607 1-663)
# ELF4, sequence (Q99607 whole entry): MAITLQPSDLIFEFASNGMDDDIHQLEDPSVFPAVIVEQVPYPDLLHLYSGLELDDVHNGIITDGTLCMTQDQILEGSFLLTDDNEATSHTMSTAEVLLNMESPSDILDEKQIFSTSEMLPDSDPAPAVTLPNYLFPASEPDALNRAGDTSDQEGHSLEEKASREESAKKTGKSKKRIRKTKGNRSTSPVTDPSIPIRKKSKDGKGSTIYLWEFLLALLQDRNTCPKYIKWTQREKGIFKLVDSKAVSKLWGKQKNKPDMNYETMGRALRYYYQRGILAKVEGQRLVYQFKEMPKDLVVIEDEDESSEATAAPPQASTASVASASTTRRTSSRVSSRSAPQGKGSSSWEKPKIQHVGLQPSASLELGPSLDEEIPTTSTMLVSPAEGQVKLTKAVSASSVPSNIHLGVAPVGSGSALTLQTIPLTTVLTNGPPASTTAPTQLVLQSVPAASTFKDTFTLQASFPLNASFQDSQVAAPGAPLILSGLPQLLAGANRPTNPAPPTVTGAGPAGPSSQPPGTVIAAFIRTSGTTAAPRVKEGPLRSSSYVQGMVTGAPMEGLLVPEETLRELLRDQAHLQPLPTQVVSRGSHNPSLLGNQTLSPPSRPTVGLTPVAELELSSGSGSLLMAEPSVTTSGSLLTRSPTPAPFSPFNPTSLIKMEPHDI
# Summary of the method: as §1
# ETV2 = target: T2, ETV2 (Homo sapiens, UniProt O00321 1-342)
# T2 sequence: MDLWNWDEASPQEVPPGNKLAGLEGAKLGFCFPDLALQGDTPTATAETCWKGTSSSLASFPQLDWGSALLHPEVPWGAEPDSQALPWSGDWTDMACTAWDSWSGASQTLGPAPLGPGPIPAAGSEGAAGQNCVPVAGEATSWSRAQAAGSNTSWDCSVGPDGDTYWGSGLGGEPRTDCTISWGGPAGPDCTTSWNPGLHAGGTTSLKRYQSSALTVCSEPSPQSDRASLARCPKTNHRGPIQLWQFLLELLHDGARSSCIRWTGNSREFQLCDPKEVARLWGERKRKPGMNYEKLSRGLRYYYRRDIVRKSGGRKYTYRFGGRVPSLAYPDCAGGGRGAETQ
# Summary of the method: as §1
# ETV6 = ETV6 (Homo sapiens, UniProt P41212 1-452)
# ETV6, sequence (P41212 whole entry): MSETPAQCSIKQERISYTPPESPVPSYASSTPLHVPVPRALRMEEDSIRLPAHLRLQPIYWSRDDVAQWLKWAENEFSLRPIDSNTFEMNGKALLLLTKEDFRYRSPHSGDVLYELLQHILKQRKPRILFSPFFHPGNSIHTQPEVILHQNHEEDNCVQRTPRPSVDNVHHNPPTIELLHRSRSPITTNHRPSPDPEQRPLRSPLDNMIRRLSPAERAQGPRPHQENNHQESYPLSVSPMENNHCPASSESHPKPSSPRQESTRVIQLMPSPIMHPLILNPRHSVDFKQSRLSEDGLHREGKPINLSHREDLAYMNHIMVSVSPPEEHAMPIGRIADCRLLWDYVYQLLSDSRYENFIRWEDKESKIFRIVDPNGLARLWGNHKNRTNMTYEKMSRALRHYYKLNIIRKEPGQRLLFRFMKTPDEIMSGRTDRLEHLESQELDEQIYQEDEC
# Summary of the method: as §1
# ELF3 = target: T3, ELF3 (Homo sapiens, UniProt P78545 1-371)
# T3 sequence: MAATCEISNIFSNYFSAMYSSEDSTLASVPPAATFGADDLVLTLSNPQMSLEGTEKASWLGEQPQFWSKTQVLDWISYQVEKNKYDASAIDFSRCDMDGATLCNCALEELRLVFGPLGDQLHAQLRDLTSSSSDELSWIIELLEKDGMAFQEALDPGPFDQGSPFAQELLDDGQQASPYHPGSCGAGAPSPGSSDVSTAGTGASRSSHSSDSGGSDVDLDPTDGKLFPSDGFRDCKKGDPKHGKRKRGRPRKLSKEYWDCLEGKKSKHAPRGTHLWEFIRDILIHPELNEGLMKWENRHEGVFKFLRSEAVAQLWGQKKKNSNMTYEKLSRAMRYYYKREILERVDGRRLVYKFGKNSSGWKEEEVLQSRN
# Summary of the method: as §1
# CRX = CRX (Homo sapiens, UniProt O43186 1-299)
# CRX, sequence (O43186 whole entry): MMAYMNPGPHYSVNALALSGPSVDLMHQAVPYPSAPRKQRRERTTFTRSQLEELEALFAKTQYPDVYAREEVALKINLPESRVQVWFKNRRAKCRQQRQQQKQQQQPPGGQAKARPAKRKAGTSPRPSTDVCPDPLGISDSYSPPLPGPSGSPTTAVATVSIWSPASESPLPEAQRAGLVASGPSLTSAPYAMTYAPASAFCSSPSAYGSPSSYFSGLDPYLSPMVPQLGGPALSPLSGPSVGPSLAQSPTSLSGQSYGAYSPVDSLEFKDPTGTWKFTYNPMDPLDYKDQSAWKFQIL
# Summary of the method: as §1
# ETV3L = target: T4, ETV3L (Homo sapiens, UniProt Q6ZN32 1-361)
# T4 sequence: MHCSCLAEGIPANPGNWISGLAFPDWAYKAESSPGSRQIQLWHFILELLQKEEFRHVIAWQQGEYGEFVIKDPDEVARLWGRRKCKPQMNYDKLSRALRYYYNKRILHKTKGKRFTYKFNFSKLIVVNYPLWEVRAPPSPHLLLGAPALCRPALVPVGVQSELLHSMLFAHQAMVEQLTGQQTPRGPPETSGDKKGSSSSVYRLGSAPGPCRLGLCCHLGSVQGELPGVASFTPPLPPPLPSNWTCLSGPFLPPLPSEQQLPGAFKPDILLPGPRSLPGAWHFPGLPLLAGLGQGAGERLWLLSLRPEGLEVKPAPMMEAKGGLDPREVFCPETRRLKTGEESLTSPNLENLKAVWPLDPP
# Summary of the method: as §1
# GABPA = target: T5, GABPA (Homo sapiens, UniProt Q06546 1-454)
# T5 sequence: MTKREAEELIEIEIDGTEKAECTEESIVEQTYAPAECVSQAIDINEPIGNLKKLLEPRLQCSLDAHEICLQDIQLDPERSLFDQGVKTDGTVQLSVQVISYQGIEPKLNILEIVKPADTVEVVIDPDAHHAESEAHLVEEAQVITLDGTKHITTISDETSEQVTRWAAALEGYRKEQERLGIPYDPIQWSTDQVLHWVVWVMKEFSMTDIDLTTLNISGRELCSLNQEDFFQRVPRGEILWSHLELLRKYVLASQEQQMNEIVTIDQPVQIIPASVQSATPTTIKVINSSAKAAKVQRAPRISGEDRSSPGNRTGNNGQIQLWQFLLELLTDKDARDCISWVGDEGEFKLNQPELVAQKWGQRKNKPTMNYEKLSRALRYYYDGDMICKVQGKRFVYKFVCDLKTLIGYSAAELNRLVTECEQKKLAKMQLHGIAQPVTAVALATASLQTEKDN
# Summary of the method: as §1
# ERG = target: T6, ERG (Homo sapiens, UniProt P11308 1-479)
# T6 sequence: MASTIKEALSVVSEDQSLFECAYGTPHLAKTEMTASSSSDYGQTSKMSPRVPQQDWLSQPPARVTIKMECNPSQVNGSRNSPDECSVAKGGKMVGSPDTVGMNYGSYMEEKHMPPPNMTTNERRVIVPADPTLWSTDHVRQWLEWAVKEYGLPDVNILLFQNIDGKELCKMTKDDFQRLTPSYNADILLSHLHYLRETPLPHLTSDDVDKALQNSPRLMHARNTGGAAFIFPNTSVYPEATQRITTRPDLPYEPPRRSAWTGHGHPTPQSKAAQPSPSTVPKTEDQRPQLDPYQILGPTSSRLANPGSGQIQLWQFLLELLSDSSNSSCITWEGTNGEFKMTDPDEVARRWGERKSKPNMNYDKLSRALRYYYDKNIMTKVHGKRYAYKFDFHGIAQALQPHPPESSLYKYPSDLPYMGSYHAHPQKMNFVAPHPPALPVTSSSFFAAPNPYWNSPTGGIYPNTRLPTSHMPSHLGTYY
# Summary of the method: as §1
# EHF = target: T7, EHF (Homo sapiens, UniProt Q9NZC4 1-300)
# T7 sequence: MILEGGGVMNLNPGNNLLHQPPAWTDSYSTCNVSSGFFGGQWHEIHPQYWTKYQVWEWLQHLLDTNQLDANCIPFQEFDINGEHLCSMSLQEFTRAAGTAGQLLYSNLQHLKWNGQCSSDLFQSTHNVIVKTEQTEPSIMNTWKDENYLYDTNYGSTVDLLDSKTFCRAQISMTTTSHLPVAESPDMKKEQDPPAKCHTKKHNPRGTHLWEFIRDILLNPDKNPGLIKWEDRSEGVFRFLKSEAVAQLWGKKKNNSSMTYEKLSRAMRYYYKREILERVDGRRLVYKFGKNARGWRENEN
# Summary of the method: as §1
# SPIB = SPIB (Homo sapiens, UniProt Q01892 1-262)
# SPIB, sequence (Q01892 whole entry): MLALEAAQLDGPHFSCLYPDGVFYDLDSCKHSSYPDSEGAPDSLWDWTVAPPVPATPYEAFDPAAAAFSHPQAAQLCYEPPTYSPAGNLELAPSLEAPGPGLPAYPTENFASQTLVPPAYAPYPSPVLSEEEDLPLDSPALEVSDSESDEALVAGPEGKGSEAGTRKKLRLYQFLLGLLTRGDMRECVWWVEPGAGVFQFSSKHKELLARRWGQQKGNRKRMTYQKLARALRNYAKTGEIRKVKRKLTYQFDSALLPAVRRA
# Summary of the method: as §1
# ELK4 = target: T8, ELK4 (Homo sapiens, UniProt P28324-2 1-405)
# T8 sequence: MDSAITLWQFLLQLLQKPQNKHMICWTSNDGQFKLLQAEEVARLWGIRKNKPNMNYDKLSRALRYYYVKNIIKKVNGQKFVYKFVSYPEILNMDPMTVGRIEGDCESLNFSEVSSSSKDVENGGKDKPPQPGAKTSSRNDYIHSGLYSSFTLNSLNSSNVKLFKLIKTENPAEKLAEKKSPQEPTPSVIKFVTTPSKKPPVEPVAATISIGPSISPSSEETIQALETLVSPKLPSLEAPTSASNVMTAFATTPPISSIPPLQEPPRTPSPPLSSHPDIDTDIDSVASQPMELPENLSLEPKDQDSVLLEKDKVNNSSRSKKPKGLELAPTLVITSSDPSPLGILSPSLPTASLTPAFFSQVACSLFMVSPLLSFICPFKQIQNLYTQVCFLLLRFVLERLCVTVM
# Summary of the method: as §1
# ETV1 = ETV1 (Homo sapiens, UniProt P50549 1-477)
# ETV1, sequence (P50549 whole entry): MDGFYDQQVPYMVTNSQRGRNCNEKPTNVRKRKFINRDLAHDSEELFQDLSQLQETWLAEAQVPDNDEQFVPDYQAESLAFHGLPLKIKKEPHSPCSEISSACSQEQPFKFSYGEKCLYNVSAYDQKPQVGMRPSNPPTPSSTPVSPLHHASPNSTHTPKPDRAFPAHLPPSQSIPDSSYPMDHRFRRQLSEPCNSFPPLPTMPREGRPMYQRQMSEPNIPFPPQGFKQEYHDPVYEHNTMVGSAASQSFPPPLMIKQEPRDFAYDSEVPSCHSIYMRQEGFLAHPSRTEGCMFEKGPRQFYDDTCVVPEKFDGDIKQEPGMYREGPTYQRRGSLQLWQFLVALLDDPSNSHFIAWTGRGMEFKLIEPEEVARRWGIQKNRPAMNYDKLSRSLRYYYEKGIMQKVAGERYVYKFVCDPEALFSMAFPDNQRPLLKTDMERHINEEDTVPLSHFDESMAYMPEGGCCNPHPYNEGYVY
# Summary of the method: as §1
# ERF = target: T9, ERF (Homo sapiens, UniProt P50548 1-548)
# T9 sequence: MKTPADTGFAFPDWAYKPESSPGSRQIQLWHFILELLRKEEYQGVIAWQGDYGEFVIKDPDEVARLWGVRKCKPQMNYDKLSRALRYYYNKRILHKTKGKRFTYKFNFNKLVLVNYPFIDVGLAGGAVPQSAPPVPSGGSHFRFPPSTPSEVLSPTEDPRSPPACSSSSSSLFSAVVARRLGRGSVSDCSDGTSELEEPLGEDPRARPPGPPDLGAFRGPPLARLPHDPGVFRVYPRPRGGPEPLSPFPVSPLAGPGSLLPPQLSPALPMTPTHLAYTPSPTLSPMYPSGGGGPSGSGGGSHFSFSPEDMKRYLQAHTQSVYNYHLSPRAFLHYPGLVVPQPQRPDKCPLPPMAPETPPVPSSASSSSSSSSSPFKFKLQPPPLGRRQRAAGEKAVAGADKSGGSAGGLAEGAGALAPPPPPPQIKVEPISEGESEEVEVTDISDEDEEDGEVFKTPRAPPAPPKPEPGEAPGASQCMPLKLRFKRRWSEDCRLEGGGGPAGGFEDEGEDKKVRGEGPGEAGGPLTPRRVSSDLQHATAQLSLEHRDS
# Summary of the method: as §1
# ETV7 = target: T10, ETV7 (Homo sapiens, UniProt Q9Y603 1-341)
# T10 sequence: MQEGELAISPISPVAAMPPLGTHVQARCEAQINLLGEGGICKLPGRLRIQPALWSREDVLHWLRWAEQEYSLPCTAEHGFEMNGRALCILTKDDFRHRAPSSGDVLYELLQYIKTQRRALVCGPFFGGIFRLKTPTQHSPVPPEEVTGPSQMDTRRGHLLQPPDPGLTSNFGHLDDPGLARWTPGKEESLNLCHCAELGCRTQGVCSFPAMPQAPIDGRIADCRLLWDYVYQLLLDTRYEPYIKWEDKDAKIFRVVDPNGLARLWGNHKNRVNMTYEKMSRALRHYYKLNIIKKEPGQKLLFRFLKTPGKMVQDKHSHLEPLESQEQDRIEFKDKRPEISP
# Summary of the method: as §1
# ELF5 = target: T11, ELF5 (Homo sapiens, UniProt Q9UKW6-2 1-255)
# T11 sequence: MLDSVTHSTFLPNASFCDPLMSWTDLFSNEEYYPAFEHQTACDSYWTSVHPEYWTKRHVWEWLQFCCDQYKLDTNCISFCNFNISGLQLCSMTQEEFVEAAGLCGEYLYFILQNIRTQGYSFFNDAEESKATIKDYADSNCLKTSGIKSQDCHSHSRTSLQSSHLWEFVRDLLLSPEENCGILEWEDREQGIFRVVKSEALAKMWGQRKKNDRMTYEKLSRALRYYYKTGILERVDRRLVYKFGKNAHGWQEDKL
# Summary of the method: as §1
sequence,measurement,setting,value
AACGGT,binding signal,ELK1,"1.06 fold enrichment (6-mer frequency, TF over GST control)"
same,binding signal,ELF4,"1.03 fold enrichment (6-mer frequency, TF over GST control)"
same,binding signal,ETV2,"1.05 fold enrichment (6-mer frequency, TF over GST control)"
same,binding signal,ETV6,"1.01 fold enrichment (6-mer frequency, TF over GST control)"
GACTAT,binding signal,ELF4,"1.01 fold enrichment (6-mer frequency, TF over GST control)"
same,binding signal,ELF3,"1.03 fold enrichment (6-mer frequency, TF over GST control)"
same,binding signal,CRX,"1.02 fold enrichment (6-mer frequency, TF over GST control)"
same,binding signal,ETV3L,"1.04 fold enrichment (6-mer frequency, TF over GST control)"
GATTGC,binding signal,ELK1,"1.06 fold enrichment (6-mer frequency, TF over GST control)"
same,binding signal,GABPA,"1.04 fold enrichment (6-mer frequency, TF over GST control)"
same,binding signal,ERG,"1.01 fold enrichment (6-mer frequency, TF over GST control)"
same,binding signal,EHF,"1.02 fold enrichment (6-mer frequency, TF over GST control)"
same,binding signal,SPIB,"1.05 fold enrichment (6-mer frequency, TF over GST control)"
same,binding signal,ELK4,"1.04 fold enrichment (6-mer frequency, TF over GST control)"
same,binding signal,ETV2,"1.09 fold enrichment (6-mer frequency, TF over GST control)"
same,binding signal,ETV1,"1.02 fold enrichment (6-mer frequency, TF over GST control)"
same,binding signal,ERF,"1.02 fold enrichment (6-mer frequency, TF over GST control)"
same,binding signal,ETV3L,"1.02 fold enrichment (6-mer frequency, TF over GST control)"
same,binding signal,ETV7,"1.03 fold enrichment (6-mer frequency, TF over GST control)"
same,binding signal,ELF5,"1 fold enrichment (6-mer frequency, TF over GST control)"
